# aSyn UTR act: Activators working through SNCA 5'UTR binding (MLPCN) | activity score, % (tested at 7.5 µM), hits read low | actives 7.1% (n = 300,000) | alpha-synuclein 5'UTR reporter, activators screen | AID 1814; in the data active means activity score below about -60%
# Starred values were filed as active, the others as inactive. A selection follows.
SMILES,aSyn UTR act
COc1ccc(-c2nn(-c3ccccc3)cc2/C=N/NC(=O)c2cccc(S(=O)(=O)Nc3ccccc3Cl)c2)cc1,-77*
CCOC(=O)Nc1sc2c(c1C#N)CCCC2,-123*
Cn1c(COc2ccccc2)nc2ccccc21,-99*
COc1ccc2nc(Nc3ccc4c(c3)OCO4)sc2c1,-160*
CCc1ccc(NC(=O)CSc2nnnn2C)cc1,-132*
COc1ccc(Oc2nnc(C)c3ccccc23)cc1,-175*
COc1ccccc1CN=C1Nc2ccccc2CS1,-149*
O=C(COc1ccccc1F)N/N=C1\CCCc2ccccc21,-162*
CCOc1ccc(N2C(=O)C(Cl)=C(Nc3ccccc3O)C2=O)cc1,-184*
O=C(N/N=C\c1cc(Br)ccc1O)c1ccc(S(=O)(=O)N2CCCCC2)cc1,110
O=C(CN1C(=O)CCC1=O)c1ccc(-c2ccccc2)cc1,-82*
CC1CCN(C(=O)c2ccc(S(=O)(=O)Cc3ccccc3F)c([N+](=O)[O-])c2)CC1,-71*
CCN(C(=O)c1ccco1)c1nnc(-c2cccnc2)s1,-137*
Cc1ccc(-c2cc(C(=O)N/N=C/c3c[nH]c4ccccc34)[nH]n2)cc1,78
Cc1ccc([N+](=O)[O-])cc1N/C=C/C(=O)c1ccco1,-138*
O=C(Nc1ncc(Cl)cn1)c1cccs1,-69*
O=C(Nc1cc(-c2ccccc2)[nH]n1)c1ccc(Cl)cc1,-124*
CCCCOc1ccc(C(=O)Nc2cccc(C)n2)cc1,-68*
NC(=O)N/N=C/c1sc(N2CCCCC2)nc1-c1cccs1,-67*
COc1ccc(C)cc1N(C(=O)COc1cccc(F)c1)c1nc2ccccc2s1,-110*
Fc1ccccc1CSc1nnc(-c2ccccc2)o1,-152*
O=C(CN1CCCC1)Nc1nnc(-c2cccs2)s1,-118*
O=C(NCCCCCCOC1=NS(=O)(=O)c2ccccc21)C(=O)Nc1ccccc1,-93*
O=C(Nc1cccc(-c2ccc(N3CCOCC3)nn2)c1)c1ccccc1,-80*
CC(=O)c1ccc(Nc2ccc(-c3ccccc3C)nn2)cc1,-148*
SMILES,aSyn UTR act
Cc1ccc(CNc2nc3ccccc3s2)s1,78
Cc1ccc(C(=O)NCCC(=O)N2CCCC2)cc1,-146*
COc1ccc(C(=O)/C=C/c2ccc(OC)cc2OC)c(O)c1,-283*
Nc1nnc(SCc2cn3cc(Cl)ccc3n2)s1,-97*
CCN(CC)CC(=O)Nc1ccc(C)cc1Br,-77*
CC(=O)c1cccc(Nc2ccc(-c3ccccc3F)nn2)c1,-155*
Clc1ccc(/C=C/c2nc3ccccc3[nH]2)c(Cl)c1,68
CC(CC(=O)c1cccs1)CC(=O)c1cccs1,-144*
CC1CCC(=O)N(CCSc2ccccc2)CC1 (stereo unspecified),-116*
Cc1nc2ccccc2c(=O)n1/N=C/c1ccccc1F,-101*
c1cc2c(cnc3cscc32)s1,-69*
COc1ccc(-c2cn3cc(Cl)ccc3n2)cc1OC,-239*
Cc1ccc(-n2ncc3c(SCC(N)=O)ncnc32)cc1C,-119*
O=C(CSc1nnc(-c2ccc(F)cc2)o1)N1CCCC1,-114*
Cc1ccc(N/C=C/c2onc(C)c2[N+](=O)[O-])cc1,-134*
COc1ccc(C(=O)Cn2cnc3ccccc3c2=O)c(OC)c1,-96*
CCCN1CCC(=O)N([C@H](CSc2ccccc2)c2ccccc2)CC1,-72*
Oc1ccc(N=Cc2ccc(OCc3ccccc3)cc2)cc1,-92*
CCCCNc1c(-c2ccc(-c3cccc(Cl)c3)cc2)nc2ccccn12,-105*
CCCCCn1nc(C)c(/C=N/NC(=O)c2ccoc2C)c1C,-171*
Cc1ccc(/C=C\c2nccc3c2[nH]c2ccccc23)cc1,-125*
CCOC(=O)C(C#N)c1ccccn1 (stereo unspecified),-70*
Cc1cccc2sc(NNC(=O)c3ccc(S(=O)(=O)N4CCCC(C)C4)cc3)nc12 (stereo unspecified),78
Cc1cc(N2CCCC2)c(F)cc1/C=C\[N+](=O)[O-],-79*
CC(=O)c1ccc(NC(=O)Cc2ccsc2)cc1,-79*
SMILES,aSyn UTR act
O=C1CCNc2cc3ccccc3cc21,78
Cc1nc2c(cc(Oc3ccc(S(=O)(=O)N4CCOCC4)cn3)c3ccsc32)s1,-89*
O=C(COc1ccc(Br)cc1)N1CCc2ccccc21,-100*
O=C(Nc1cnc2ccccc2c1)N1CCOCC1,-109*
COc1cc(NC(=O)COc2ccccc2Cl)ccc1NC(=O)c1cccs1,-113*
CCCCSc1nsc(NC(C)=O)n1,-135*
COc1ccccc1C(=O)NC(=O)Nc1cccc(Cl)c1,-129*
Cc1ccc(/C=C2\Sc3ccccc3C2=O)s1,-104*
O=C(/C=C/c1ccc(F)cc1)NCc1cccs1,-112*
CC(C)c1ccc(NC(=S)Nc2ccc3cn[nH]c3c2)cc1,-94*
O=C(Nc1ccon1)c1ccc2c(c1)OCO2,-76*
CCCCNC(=O)c1cc2ccccc2s1,-108*
CCOC(=O)c1ccc2[nH]c3c(c2c1)CCCC3,-124*
O=C(/C=C\Nc1ccc2c(c1)OCO2)c1cccs1,-147*
CC(C)(C)c1csc(NC(=O)Nc2ccccc2)n1,-141*
Cc1cccc(C(=O)N2CCCC(c3nc(-c4ccc(C)o4)no3)C2)c1 (stereo unspecified),-145*
O=C(N/N=C/c1cc(Br)c(Br)o1)c1ccc2c(c1)OCCO2,-135*
COCC(C)N=C1NN=C(c2c[nH]c3ccccc23)CS1 (stereo unspecified),-66*
N#Cc1ccsc1NC(=O)COC(=O)c1ccc2ccccc2c1,-203*
Cc1ccc(CNC(=O)NCc2ccccc2)cc1,-63*
COc1ccc(-c2coc3cc4oc(=O)cc(-c5ccccc5)c4cc23)cc1F,113
c1csc(C2Nc3ccccc3-c3nc4ccccc4n32)c1 (stereo unspecified),-83*
O=C(COn1nnc2ccccc21)N1CCN(Cc2ccccc2)CC1,-66*
Cc1ccc2nc(NC(=O)COC(=O)c3ccncc3)sc2c1,-118*
O=C(/C=C/Nc1ccccc1)c1ccc(Cl)cc1Cl,-122*
SMILES,aSyn UTR act
Cc1cc(C)c2c(N)c(C(=O)Nc3ccccc3Br)sc2n1,-133*
S=C(NNc1ccc2ccccc2c1)NC1CCCCC1,-217*
COc1cc(/C=C2/CCC/C(=C\c3cc(O)c(OC)c(Cl)c3)C2=O)cc(Cl)c1O,-143*
Cc1c(Cl)cccc1NC(=S)N=Nc1c(O)n(CN2CCOCC2)c2ccccc12,64
Cc1ccc(-n2ncc3c(N4CCCC(C)C4)ncnc32)c(C)c1 (stereo unspecified),-125*
Cc1cccc(N=Nc2c(C)[nH]n(C(N)=S)c2=O)c1C,-199*
O=c1[nH]c2ccccc2nc1-c1ccc(Cl)cc1,-72*
Cc1cc2nc(N3CCN(C(=O)c4cccs4)CC3)sc2cc1C,-130*
C(=N\C(/N=C/c1ccco1)c1ccco1)/c1ccco1,-68*
Cc1cc(/C=C2/C(=O)NN(c3ccccc3)C2=O)c(C)n1-c1ccc(O)cc1,-138*
Cc1ccc(N2C(=O)c3ccc(N)cc3C2=O)cc1C,-131*
CCOc1ccccc1C1N=C(c2ccc(OC)cc2)CC(c2ccccc2O)N1 (stereo unspecified),-234*
C=CCNC(=O)Cn1nnc(-c2ccc(-c3ccc(OC)cc3)cc2)n1,-129*
CCN(CC)c1ccc(/C=N/NC(=O)c2cccc(S(=O)(=O)N3CCOCC3)c2)c(O)c1,129
COc1ccccc1/C=N/Nc1nncc2ccccc12,-132*

# Screening results as filed in PubChem BioAssay.
